From PubChem BioAssay AID1159580 (chemical genetic matrix, 2015)
In all, about 5,500 compounds went through this assay and about 2,000 (36%) were called active. About 18% were inconclusive and are not listed. No stated cut-off is given here; in the data, active means normalized growth mostly below about 0.91 (no sharp cut-off); inconclusive means no clear call, values can overlap the other calls; inactive means mostly above about 0.92. Some of the results follow.

Assay: chemical genetic growth profiling, strain panel (AID 1159580);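 further: tested at 20 µM; growth read once vehicle control cultures reached saturation at 30 °C; 1 = growth at the plate median or of vehicle wells; lower values mean less growth of the strain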
Settings: growth OD

Measured: normalized growth

O=C1C=CC2=C3c4cc(O)c(O)cc4CC3(O)COC2=C1O (centres undefined)
inactive: S. cerevisiae deletion strains, locus YJR043C, strain POL32, active compounds read low 0.868 | S. cerevisiae deletion strains, locus YJR066W, strain TOR1, active compounds read low 0.953 | S. cerevisiae deletion strains, locus YJR075W, strain HOC1, active compounds read low 0.981 | S. cerevisiae deletion strains, locus YKL068W, active compounds read low 1.02 | S. cerevisiae deletion strains, locus YKL085W, strain MDH1 (second series), active compounds read low 1.02 | S. cerevisiae deletion strains, locus YKL085W, strain MDH1, active compounds read low 1.02 | S. cerevisiae deletion strains, locus YKL160W, strain elf1, active compounds read low 1.01 | S. cerevisiae deletion strains, locus YKR001C, strain vps1, active compounds read low 1.06 | S. cerevisiae deletion strains, locus YKR026C, strain gcn3, active compounds read low 1.05 | S. cerevisiae deletion strains, locus YKR091W, strain srl3, active compounds read low 1.04 | S. cerevisiae deletion strains, locus YLL001W, strain dnm1, active compounds read low 1 | S. cerevisiae deletion strains, locus YLL026W, active compounds read low 1.02 | S. cerevisiae deletion strains, locus YLL041C, strain sdh2, active compounds read low 1.02 | S. cerevisiae deletion strains, locus YLR027C, strain aat2, active compounds read low 1.01 | S. cerevisiae deletion strains, locus YLR039C, strain RIC1, active compounds read low 0.848 | S. cerevisiae deletion strains, locus YLR058C, strain SHM2, active compounds read low 0.92 | S. cerevisiae deletion strains, locus YLR102C, strain apc9, active compounds read low 1.03 | S. cerevisiae deletion strains, locus YLR113W, strain HOG1, active compounds read low 1.06 | S. cerevisiae deletion strains, locus YLR221C, strain rsa3, active compounds read low 0.992 | S. cerevisiae deletion strains, locus YLR258W, strain gsy2, active compounds read low 0.996 | S. cerevisiae deletion strains, locus YLR262C, strain YPT6 (second series), active compounds read low 0.875 | S. cerevisiae deletion strains, locus YLR262C, strain YPT6, active compounds read low 0.931 | S. cerevisiae deletion strains, locus YLR268W, strain sec22, active compounds read low 1.01 | S. cerevisiae deletion strains, locus YLR320W, strain mms22, active compounds read low 1.04 | S. cerevisiae deletion strains, locus YLR330W, strain CHS5, active compounds read low 1.01 | S. cerevisiae deletion strains, locus YLR342W, strain FKS1 (second series), active compounds read low 0.86 | S. cerevisiae deletion strains, locus YLR342W, strain FKS1, active compounds read low 0.994 | S. cerevisiae deletion strains, locus YLR357W, strain rsc2, active compounds read low 0.88 | S. cerevisiae deletion strains, locus YLR370C, strain arc18, active compounds read low 0.977 | S. cerevisiae deletion strains, locus YLR371W, strain rom2, active compounds read low 0.96 | S. cerevisiae deletion strains, locus YLR384C, strain iki3, active compounds read low 1.02 | S. cerevisiae deletion strains, locus YLR418C, strain cdc73, active compounds read low 0.954 | S. cerevisiae deletion strains, locus YML016C, strain PPZ1, active compounds read low 0.938 | S. cerevisiae deletion strains, locus YML032C, strain rad52, active compounds read low 1.05 | S. cerevisiae deletion strains, locus YML120C, strain ndi1, active compounds read low 1.02 | S. cerevisiae deletion strains, locus YML124C, strain tub3, active compounds read low 1.03 | S. cerevisiae deletion strains, locus YMR078C, strain ctf18, active compounds read low 1.05 | S. cerevisiae deletion strains, locus YMR125W, strain sto1, active compounds read low 1.11 | S. cerevisiae deletion strains, locus YMR129W, active compounds read low 1.03 | S. cerevisiae deletion strains, locus YMR205C, strain PFK2, active compounds read low 1.05 | S. cerevisiae deletion strains, locus YMR223W, strain ubp8, active compounds read low 1.01 | S. cerevisiae deletion strains, locus YMR263W, strain SAP30, active compounds read low 0.965 | S. cerevisiae deletion strains, locus YMR307W, strain GAS1, active compounds read low 0.815 | S. cerevisiae deletion strains, locus YNL067W, strain RPL9B, active compounds read low 0.956 | S. cerevisiae deletion strains, locus YNL071W, strain lat1, active compounds read low 1.04 | S. cerevisiae deletion strains, locus YNL183C, strain NPR1, active compounds read low 0.983 | S. cerevisiae deletion strains, locus YNL233W, strain BNI4, active compounds read low 0.97 | S. cerevisiae deletion strains, locus YNL248C, strain rpa49, active compounds read low 1.03 | S. cerevisiae deletion strains, locus YNL250W, strain rad50, active compounds read low 1 | S. cerevisiae deletion strains, locus YNL271C, strain bni1, active compounds read low 1.01 | S. cerevisiae deletion strains, locus YNL298W, strain CLA4, active compounds read low 1.01 | S. cerevisiae deletion strains, locus YNL307C, strain MCK1, active compounds read low 1.02 | S. cerevisiae deletion strains, locus YNL322C, strain KRE1 (second series), active compounds read low 1.05 | S. cerevisiae deletion strains, locus YNR049C, strain mso1, active compounds read low 1.05 | S. cerevisiae deletion strains, locus YNR052C, strain pop2, active compounds read low 1.01 | S. cerevisiae deletion strains, locus YOL012C, strain htz1 0.462 | S. cerevisiae deletion strains, locus YOL147C, strain pex11, active compounds read low 1.03 | S. cerevisiae deletion strains, locus YOR001W, strain rrp6, active compounds read low 1.01 | S. cerevisiae deletion strains, locus YOR061W, strain CKA2, active compounds read low 0.977 | S. cerevisiae deletion strains, locus YOR069W, strain VPS5, active compounds read low 0.992 | S. cerevisiae deletion strains, locus YOR070C, strain gyp1, active compounds read low 0.969 | S. cerevisiae deletion strains, locus YOR080W, strain dia2, active compounds read low 1.04 | S. cerevisiae deletion strains, locus YOR083W, strain WHI5, active compounds read low 0.965 | S. cerevisiae deletion strains, locus YOR136W, strain idh2, active compounds read low 1.05 | S. cerevisiae deletion strains, locus YOR144C, strain elg1, active compounds read low 1.03 | S. cerevisiae deletion strains, locus YOR184W, strain ser1, active compounds read low 1.04 | S. cerevisiae deletion strains, locus YOR231W, strain MKK1, active compounds read low 1.02 | S. cerevisiae deletion strains, locus YOR265W, strain rbl2, active compounds read low 1.02 | S. cerevisiae deletion strains, locus YOR270C, strain vph1, active compounds read low 0.956 | S. cerevisiae deletion strains, locus YOR290C, strain snf2, active compounds read low 0.985 | S. cerevisiae deletion strains, locus YOR316C, strain cot1, active compounds read low 1.04 | S. cerevisiae deletion strains, locus YPL078C, strain atp4, active compounds read low 1.01 | S. cerevisiae deletion strains, locus YPL106C, strain sse1, active compounds read low 0.99 | S. cerevisiae deletion strains, locus YPL240C, strain hsp82, active compounds read low 1.03 | S. cerevisiae deletion strains, locus YPL241C, strain CIN2, active compounds read low 0.994 | S. cerevisiae deletion strains, locus YPL256C, strain CLN2, active compounds read low 1.05 | S. cerevisiae deletion strains, locus YPR119W, strain clb2, active compounds read low 1.02 | S. cerevisiae deletion strains, locus YPR141C, strain kar3, active compounds read low 1.01 | S. cerevisiae deletion strains, locus YPR163C, strain tif3, active compounds read low 1.02 | S. cerevisiae deletion strains, locus YPR167C, strain met16, active compounds read low 1.04 | S. cerevisiae deletion strains, strain wtn01, active compounds read low 1.03
active: S. cerevisiae deletion strains, locus YKL009W, strain mrt4, active compounds read low 1.16 [resistant] | S. cerevisiae deletion strains, locus YKL190W, strain CNB1, active compounds read low 0.908 | S. cerevisiae deletion strains, locus YMR058W, strain fet3, active compounds read low 0.611 | S. cerevisiae deletion strains, locus YNL128W, strain TEP1, active compounds read low 0.845 | S. cerevisiae deletion strains, locus YNL209W, strain ssb2, active compounds read low 0.831 | S. cerevisiae deletion strains, locus YOR106W, strain vam3, active compounds read low 0.811 | S. cerevisiae deletion strains, locus YPL051W, strain arl3, active compounds read low 0.884 | S. cerevisiae strains, strain wild type, active compounds read low 0.814
